# GLD-1 TGE inh: GLD-1/TGE RNA complex disruptors, primary screen, biochemical, fluorescence polarization; inhibition, % at 5.96 µM; AID 2280, 2010; purified GLD-1 + fluorescein TGE RNA; Female germline-specific tumor suppressor gld-1 (Caenorhabditis elegans), Q17339; 320,000 tested, 0.44% active;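 active = percent inhibition above a per-plate cutoff, the plate mean of test compounds plus 3 SD, cut at about 30% in these data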;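 also: 0% = DMSO wells with GLD-1 and probe and 100% = wells lacking GLD-1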
# Target sequence (Q17339 whole entry, looked up): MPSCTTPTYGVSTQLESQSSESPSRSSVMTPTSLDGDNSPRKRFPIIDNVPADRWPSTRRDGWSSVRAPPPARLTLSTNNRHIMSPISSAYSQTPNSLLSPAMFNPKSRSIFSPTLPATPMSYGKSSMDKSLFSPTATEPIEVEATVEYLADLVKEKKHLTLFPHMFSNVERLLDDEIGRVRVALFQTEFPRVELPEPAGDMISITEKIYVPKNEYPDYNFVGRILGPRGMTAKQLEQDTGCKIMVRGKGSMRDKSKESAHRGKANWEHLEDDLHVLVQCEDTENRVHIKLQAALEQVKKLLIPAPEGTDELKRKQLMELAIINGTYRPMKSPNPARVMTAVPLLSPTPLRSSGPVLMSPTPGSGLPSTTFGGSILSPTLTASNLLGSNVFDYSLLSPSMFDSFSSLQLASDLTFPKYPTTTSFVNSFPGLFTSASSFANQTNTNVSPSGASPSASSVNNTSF
# Bim-Mcl-1: inhibitors of Bim peptide binding to Mcl-1, primary screen, biochemical, bead-based flow cytometry, multiplex. Bim peptide-Mcl-1 binding. inhibition, % at 10 µM. 190,000 tested, 0.1% active. AID 1009, 2008; in the data active = inhibition above about 40%;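 also: 0% = no compound tracer wells and 100% = peptide blocker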
# Bcl-xL primary: inhibitors of human Bcl-xL, primary screen, biochemical, fluorescence polarization, HTS | Bcl-2-like protein 1 (Homo sapiens), Q07817 | GST-Bcl-xL / FITC-Bim BH3 peptide fluorescence polarization | inhibition, % at 10.9 µM | 320,000 tested, 0.7% active;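 active = inhibition above the mean of all tested compounds plus 3 SD, cutoff set per campaign, cut at about 30% in these data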;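 also: 0% = DMSO wells and 100% = unlabeled Bim-BH3 peptide competitor; inhibitors lower millipolarization by displacing the labeled peptide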
# Mcl1-Bid inh: Mcl-1/Bid binding inhibitors, primary screen, biochemical, TR-FRET, 1536-well; TR-FRET Mcl-1/Bid-Dy647 peptide binding; inhibition, % at 21.7 µM; 220,000 tested, 0.97% active;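 active = compounds that cut the binding signal by more than half at the single screening dose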;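 also: His-tagged Mcl-1 with europium anti-His antibody binding Bid BH3 peptide; 0% = Mcl-1 plus peptide wells and 100% = peptide-only wells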
# MCL1 BIM primary: inhibitors of MCL1 binding to BIM-BH3, primary screen, biochemical, fluorescence polarization | Induced myeloid leukemia cell differentiation protein Mcl-1 (Homo sapiens), Q07820 | GST-MCL1 / FITC-Bim-BH3 fluorescence polarization | inhibition, % at 10.9 µM | 320,000 tested, 0.68% active | AID 2057, 2009;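 active = inhibition above the mean inhibition of all tested compounds plus 3 SD, set per campaign, cut at about 40% in these data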;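 also: 0% = DMSO wells and 100% = unlabeled Bim-BH3 peptide control; higher means more loss of mP so more displacement of Bim peptide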
# Mcl1-Noxa inh: Mcl-1/Noxa binding inhibitors, primary screen, biochemical, TR-FRET, 1536-well; 220,000 tested, 1.5% active; TR-FRET Mcl-1/Noxa peptide binding, 2 h; Induced myeloid leukemia cell differentiation protein Mcl-1 (Homo sapiens), Q07820; AID 1022, 2008; inhibition, % at 21.7 µM;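 active = compounds that cut the protein-peptide binding signal by more than 50% relative to plate controls in a single-dose test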;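 also: His-tagged Mcl-1 with rhodamine Noxa BH3 peptide and terbium anti-His antibody; 0% = Mcl-1 plus Noxa peptide wells and 100% = peptide-only wells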
# The depositor's hits bear a star; . = not tested or not shown. Hits are enriched below; roughly 2.3% of the tested compounds scored in any of these assays.
SMILES,GLD-1 TGE inh,Bim-Mcl-1,Bcl-xL primary,Mcl1-Bid inh,MCL1 BIM primary,Mcl1-Noxa inh
CC[C@]12C=CCN3CCC4(c5cc(Br)c(OC)cc5N(C)C4[C@@](O)(C(=O)OC)[C@@H]1OC(C)=O)C32 (stereo partly drawn),2,1,-9,-14,-18,4
CCCNC(=O)c1c(N)n(Cc2ccc3c(c2)OCO3)c2nc3ccccc3nc12,11,1,7,-22,12,56*
COc1ccc(N/N=C/c2c(O)n(-c3cccc(C)c3)c(=O)[nH]c2=O)cc1,-8,0,40*,-66,36,21
COc1ccc(C(=O)CC2(CC(=O)c3ccc(OC)cc3)C(=O)N(C)C(=O)N(C)C2=O)cc1,1,0,1,-24,7,-6
O=C1/C(=C\c2ccc(Cl)c(Cl)c2)N2CCC1CC2,0,.,-3,54*,4,10
COc1ccc(N2C(=O)/C(=C/c3cc(C)n(-c4ccc(C)cn4)c3C)C(=O)NC2=S)c(OC)c1,0,16,15,-26,5,15
COc1ccc(CN2C(=O)NC(=O)/C(=C/c3ccc([N+](=O)[O-])o3)C2=O)cc1,.,1,.,34,.,95*
O=C1/C(=C/c2cc3c(cc2Cl)OCO3)N2CCC1CC2,54*,-2,4,-14,6,22
CN1C(=O)c2ccccc2NC(=O)C1Cc1ccccc1 (stereo not drawn),1,4,5,-9,6,-17
O=C1/C(=C\c2ccncc2)N2CCC1CC2,1,.,-1,-20,7,4
CC(=O)N(C1=NCCCS1)c1ccccc1Cl,1,-2,5,-4,-7,-7
CC(C)CCNC(=O)c1c(N)n(Cc2ccc3c(c2)OCO3)c2nc3ccccc3nc12,8,4,5,26,5,30
CC1Oc2cc3c(-c4c(O)cc(O)c5c(O)c6c(cc45)OC(C)C(C)C6=O)c(O)cc(O)c3c(O)c2C(=O)C1C (stereo not drawn),11,.,14,42,21,103*
Cc1cccc(N2C(=O)NC(=O)/C(=C/c3ccc([N+](=O)[O-])o3)C2=O)c1,-9,-2,33*,28,48*,72*
CCN1C(=O)/C(=C\c2ccc([N+](=O)[O-])s2)C(=O)NC1=S,.,2,.,32,.,94*
CN1CCC(N(C)c2ncnc3ccc(Br)cc23)CC1,.,0,.,-9,.,48
CCOc1ccc(N2C(=O)/C(=C/c3ccc(C)o3)C(=O)NC2=S)cc1,-12,.,7,.,-10,.
CC(C)CNC(=O)c1c(N)n(Cc2ccco2)c2nc3ccccc3nc12,22,1,16,33,23,87*
CCCC[N+]12CCC(CC1)C(Cc1ccccc1)C2 (stereo not drawn),5,.,1,-12,4,-2
COC(=O)C1=C(c2ccc(F)cc2F)C[C@@H]2CC[C@H]1N2C(=O)N1CCC(C)CC1,5,.,4,.,5,.
Cc1ccc(-n2c(O)c(/C=N/Nc3ccccc3)c(=O)[nH]c2=O)cc1C,-1,.,2,-33,3,19
CN1C(=O)N(C)C(=O)C2(Cc3c(ccc4ccccc34)N(C)C2)C1=O,4,-1,11,-74,4,51*
N#Cc1ccc(NC(=O)CN2C(=O)NC3(CCCCCCC3)C2=O)cc1Cl,0,.,0,.,-6,.
C=CCC1(CN2CCCCCC2=O)C(=O)NC(=O)NC1=O,-5,1,-1,61*,8,-12
CCN(CC)C(=O)c1ccc(NC(=O)c2ccc(-n3cncn3)c([N+](=O)[O-])c2)cc1,4,.,-5,.,-3,.
SMILES,GLD-1 TGE inh,Bim-Mcl-1,Bcl-xL primary,Mcl1-Bid inh,MCL1 BIM primary,Mcl1-Noxa inh
C=CCN1CC[C@]23c4c5ccc(O)c4OC2C(O)CC[C@@]3(O)[C@H]1C5 (stereo partly drawn),-2,.,.,.,.,.
O=C1/C(=C\c2cc3c(cc2Cl)OCO3)N2CCC1CC2,4,-4,3,4,3,23
COc1cc(/C=C2\C(=O)NC(=O)N(c3ccccc3)C2=O)c([N+](=O)[O-])cc1OC,.,15,.,-77,.,20
C=CCN1C(=O)/C(=C/c2ccc(Br)s2)C(=O)NC1=S,-27,.,6,.,28,.
CCCNC(=O)c1c(N)n(Cc2ccco2)c2nc3ccccc3nc12,17,2,29,17,31,38
Cc1cc(=O)oc2c(C)c(OCC(=O)N3CCC(C(=O)O)(c4ccccc4)CC3)ccc12,-2,.,4,.,4,.
COCCCNC(=O)c1c(N)n(Cc2ccco2)c2nc3ccccc3nc12,47*,.,49*,-81,54*,55*
Cc1cccc(N2C(=O)NC(=O)/C(=C\C=C\c3ccco3)C2=O)c1,6,.,2,-33,-24,23
Cc1ccc(-c2nc(N(C)C3CCN(C)CC3)c3ccccc3n2)cc1,5,-2,4,7,3,63*
NC(Cc1ccccc1)c1nc(-c2ccccc2)no1 (stereo not drawn),-12,.,0,-17,1,-12
C=C1C[C@@H]2[C@H](CC[C@]3(C)C(=O)CC[C@@H]23)[C@@]2(C)C=CC(=O)C=C12,4,0,3,-10,1,-31
CN(C)C(=O)O/N=C(\N)COc1ccc(C(C)(C)C)cc1,4,.,-3,1,4,-7
COCCOC(=O)c1c(N)n(Cc2ccco2)c2nc3ccccc3nc12,63*,.,31*,.,33,.
N=Cc1c(O)n(-c2ccccc2)c(=O)n(-c2ccccc2)c1=O,-3,.,1,-3,1,8
Cc1ccc(N2C(=O)/C(=C/c3ccc(CN(CCC#N)S(C)(=O)=O)o3)C(=O)NC2=S)cc1C,10,1,14,5,28,66*
C=CCC1(CN2CCCC2=O)C(=O)NC(=O)NC1=O,-5,-1,1,-2,2,8
c1cncc(C2CCCCN2)c1 (stereo not drawn),8,.,22,61*,18,14
Cc1cccc(N2C(=O)/C(=C/c3ccc(CN(CCC#N)S(C)(=O)=O)o3)C(=O)NC2=S)c1,0,2,8,4,13,53*

# Screening results: PubChem BioAssay, several laboratories
